ELG1 genotox: inducers of genotoxicity in HEK293T ELG1-luciferase cells | HEK293T ELG1-luciferase reporter, luminescence, 16 h | Potency, µM (doses to about 46 µM), inactives show at the highest dose activity change, positive = activation, actives largely listed as activators | hit rate 1.3% among 330,000; note: % of control where 0% means no effect; nearly all actives have a fitted effect of over 60% in size
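16 hr compound incubation (37 °C, 5% CO2) of HEK293T cells carrying luciferase-tagged ELG1; luciferase then measured by ONE-Glo luminescence after 30 min at RT.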
Rab9 prom act: activators of Rab9 promoter | Huh7 Rab9 promoter-luciferase reporter, luminescence, 24 h | hit rate 2.8% among 320,000 | AID 485297 | Potency, µM (titrated, usually from 9.22 µM), for the others: at the highest dose activation, negative = inhibition, hits mostly activators; note: % of control where 0% means no effect; nearly all actives have a fitted effect of over 60% in size
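Promoter activation is measured as luciferase luminescence in Huh7 cells stably transfected with a Rab9 promoter–luciferase construct, following 24 h compound exposure at 37 °C and 10 min reagent incubation at ambient temperature.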
ELG1 DNA repair: blocks ELG1-dependent DNA repair in HEK293T cells; AID 504467; hit rate 2.3% among 330,000; Potency, µM (titrated, usually from 46.1 µM), for inactives: top-dose activity change, negative = inhibition, actives largely listed as inhibitors; HEK293T ELG1-luciferase reporter, luminescence, 16 h; DNA damage induced by 5-fluorouridine; note: % is set by controls: 0 for no effect and ±100 for the full control effect; nearly all actives have a fitted effect of over 55% in size
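Step one: seed 2,000 cells per well. Step two: pin-transfer compound or DMSO alongside 5-fluorouridine. Step three: incubate 16 hr, 37 °C, 5% CO2. Step four: add ONE-Glo, wait 30 min, read luminescence.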
FLuc modulator: firefly luciferase modulation, counter-screen for miR-21 project; purified FLuc, Km substrates, luminescence inhibition; AID 588342; Potency, µM (titrated, usually from 57.5 µM), for the others: at the top dose activity change, negative = inhibition, most hits filed as inhibitors; P08659; hit rate 6.9% among 360,000;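 note: plate controls were vehicle for no effect and reference inhibitor for full effect; nearly all actives have a fitted effect of over 55% in size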
Target sequence (P08659 whole entry, looked up): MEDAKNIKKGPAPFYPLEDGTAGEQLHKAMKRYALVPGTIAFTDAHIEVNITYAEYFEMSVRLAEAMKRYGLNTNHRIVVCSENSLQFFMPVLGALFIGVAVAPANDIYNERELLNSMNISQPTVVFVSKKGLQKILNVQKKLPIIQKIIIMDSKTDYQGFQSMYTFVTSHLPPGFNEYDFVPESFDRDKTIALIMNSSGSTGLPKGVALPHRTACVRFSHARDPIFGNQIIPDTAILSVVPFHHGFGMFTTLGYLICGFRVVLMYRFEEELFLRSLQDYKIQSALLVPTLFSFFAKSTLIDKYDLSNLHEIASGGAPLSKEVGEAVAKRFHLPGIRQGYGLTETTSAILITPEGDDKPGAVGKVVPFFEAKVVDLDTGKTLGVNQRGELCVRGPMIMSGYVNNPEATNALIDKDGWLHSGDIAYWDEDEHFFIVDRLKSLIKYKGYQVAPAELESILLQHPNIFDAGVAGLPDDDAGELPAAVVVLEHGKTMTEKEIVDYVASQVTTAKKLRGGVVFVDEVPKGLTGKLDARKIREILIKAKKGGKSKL
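Biochemical qHTS of compounds, final roughly 60 µM downward over six points, against 10 nM purified firefly luciferase using Km concentrations of substrates (10 uM D-luciferin, 10 uM ATP) in Tris acetate pH 7.5 buffer; luminescence output.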
NPC1 prom act: NPC1 promoter activation; Huh7 NPC1 promoter luciferase reporter, 24 h; Potency, µM (highest dose often 9.22 µM), inactives show top-dose activation, most hits filed as activators; hit rate 2.4% among 320,000; AID 485313; note: % of control where 0% means no effect; nearly all actives have a fitted effect of over 60% in size
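Stable NPC1-promoter luciferase Huh7 line; cpd (DMSO) 24 h, 37 °C, 5% CO2; Amplite luciferase reagent 10 min RT; luminescence readout. qHTS format.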
SMN2 splice enh: SMN2 splice variant enhancement; HEK293 SMN2-luciferase splicing reporter, luminescence, 30-36 h; Potency, µM (highest dose often 46.1 µM), inactives show at the top dose activity change, positive = activation, hits mostly activators; hit rate 2.8% among 210,000; note: % of control where 0% means no effect; nearly all actives have a fitted effect of over 55% in size
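qHTS luciferase splicing reporter: luminescence rises when SMN2 exon 7 is included in transfected HEK293 cells. Compound exposure lasted 30-36 h at 37C, with 4.5 mM final sodium butyrate as control, followed by a ONE-Glo read.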
* = called active by the depositor; ? = inconclusive; nt = no result shown; [ ] = dose if it differs, or a comment. This is a sample that favours compounds with a hit; in the whole collection about 9.4% have one here. Calls come from the whole dose curve; as a rule, active = well fitted curve in the direction sought with a large enough effect; inconclusive = small, poorly fitted or top-dose-only effect, or another doubt; inactive = no such curve, though single readings can be large; an effect the other way counts as inactive or inconclusive. Potency is the fitted concentration of half-maximal effect.

SMILES	ELG1 genotox	Rab9 prom act	ELG1 DNA repair	FLuc modulator	NPC1 prom act	SMN2 splice enh
O=c1[nH]c(C2CCN(S(=O)(=O)c3ccc(S(=O)(=O)NC4CC4)cc3)CC2)nc2c1nnn2Cc1ccccc1	-22%	-1%	18µM*	1%	1%	nt
CC(OC(=O)c1ccc(O)cc1)C(=O)Nc1nc(-c2ccccc2)cs1 (stereo not drawn)	-3%	4%	?	-24%	13%	nt
O=C(N/N=C/c1ccccc1F)c1csc2c1CCCC2	?	1.3µM*	?	2.7µM*	1.1µM*	8.9µM*
COC(=O)c1ccccc1NC(=O)c1cc(-c2cccs2)on1	12%	2.2µM*	?	-7%	24%	7%
CCc1ccc(CNC(=O)c2nn(C)c3c2CS(=O)(=O)c2ccccc2-3)cc1	-10%	2%	?	2%	1%	nt
Cc1ccc(COc2ccc3oc(-c4ccccc4)c(C(=O)O)c3c2)cc1	nt	nt	nt	11µM*	nt	11%
CCC[n+]1c2ccccc2cc2ccccc21	-31%	-39%	23µM*	?	-29%	nt
O=C(NCc1ccccc1Cl)c1ccc(NC(=O)N2CCSc3ccccc32)cc1	nt	nt	nt	-9%	nt	5%
N#Cc1ccc(OCc2ccc(C(=O)O)o2)cc1	0%	11%	-1%	?	-5%	nt
Cc1nc(NCCc2ccc(S(N)(=O)=O)cc2)c2c(C)c(C)sc2n1	-21%	-20%	13µM*	3%	-9%	-88%
O=C(/C=C/c1ccccc1)Nc1ccc2c(c1)OCCO2	?	0.45µM*	?	0.21µM*	0.5µM*	1.1µM*
COC(=O)c1sccc1NC(=O)c1ccc2c(c1)OCO2	3%	-2%	?	6%[2.3 µM]	0%	27%
CCn1c(=O)c([N+](=O)[O-])c(N2CCSCC2)c2ccccc21	-7%	-26%	6.5µM*	-4%	-15%	nt
Cc1ccc(NC(=O)c2ccc(Cl)c(N3C(=O)C=CC3=O)c2)cc1	7%	-6%	13%	9.5µM*	-12%	-5%
COC(=O)CN=C1OC(=O)N2C(=O)C3=C4C(C[C@H]5C(=O)N(c6ccccc6)C(=O)[C@H]5[C@H]4[C@@]12Cc1ccccc1)[C@H]1C(=O)N(c2ccccc2)C(=O)[C@H]1[C@H]3C (stereo partly drawn)	nt	nt	nt	nt	nt	2%
CN(C)CCCNS(=O)(=O)c1cc(Cl)ccc1Cl	18µM*	17%	0%	6%	-1%	11%
CCCOCc1ccc(O)c2ncccc12	-6%	-29%	7.3µM*	1%	-45%	nt
CCCCNC(=O)c1nnn(-c2ccccc2)c1N	?	?	?	?	?	13µM*
O=C(N/N=C/c1sc2ccccc2c1O)c1cccc2ccccc12	11%	-13%	-9%	17µM*	-21%	-92%
Clc1ccc(-c2nnc(-c3ccco3)o2)cc1	?	2.8µM*	?	12µM*	3.5µM*	?
COc1ccc(-c2nc(CSc3nnc(C)n4c3cc3sccc34)c(C)o2)cc1	nt	nt	nt	-8%	nt	nt
COc1ccc(OC)c(CNS(=O)(=O)c2c(C(=O)N3CCC(C)CC3)c(C)n(C)c2C)c1	nt	nt	nt	-2%	nt	nt
CC(=O)Nc1ccc(S(=O)(=O)N2CCC(n3c(C)nc4cccnc43)CC2)cc1	nt	nt	nt	-7%	nt	nt
Cc1ccc(OCC(=O)Nc2cccc(-c3nnc(-c4ccccc4)o3)c2)cc1	2%	?	?	?	?	25µM*
C/C(=N/NS(=O)(=O)c1ccc(Cl)cc1)c1cccc(NC(=O)c2ccc(Cl)cc2Cl)c1	0%	4%	-16%	17µM*	0%	8%
SMILES	ELG1 genotox	Rab9 prom act	ELG1 DNA repair	FLuc modulator	NPC1 prom act	SMN2 splice enh
CCc1ccc(OCC(=O)c2c(O)c3ccccc3oc2=O)cc1	4%	2%	5%	?	-8%	10%
CCN(CC(=O)Nc1ccc(C(=O)Nc2ccc(OC)cc2)cc1)Cc1nc2ccccc2c(=O)[nH]1	-5%	-1%	6.5µM*	?	2%	nt
Cc1ccccc1-c1ccccc1CN1[C@@H](C(C)C)COCCS1(=O)=O	-4%	nt	-4%	nt	nt	nt
Cc1ccccc1Cn1c(SCc2ccc(C(=O)N3CCCCC3)cc2)nc2ccncc21	nt	nt	nt	?	nt	-64%
O=c1[nH]c(-c2ccccc2O)nc2ccccc12	nt	nt	nt	nt	nt	9%
COc1ccc(OCCCC(=O)Nc2cccc(C(C)=O)c2)cc1	-1%	1%	18µM*	-6%	1%	nt
O=C(CN(c1ccc2c(c1)OCCO2)S(=O)(=O)c1ccccc1)NCc1ccc(Cl)cc1	-11%	-6%	26µM*	3%	-4%	-13%
Cc1ccc(/C(N)=N/OC(=O)c2cccc(F)c2)cc1	?	16%	?	3µM*	14%	nt
O=S(=O)(c1ccccc1)N1CCC[C@@]2(CCN(c3ccncc3)C2)C1	nt	nt	nt	nt	nt	-23%
COC(=O)C1=C(C(=O)OC)[C@@H]2N(Cc3ccccc3)c3ccccc3[C@@]23C[C@@H](C(=O)OC)N(S(=O)(=O)c2ccc(OC)cc2)C3=N1	nt	nt	nt	nt	nt	-3%[9.22 µM]
O=C(Nc1ccc(NC(=O)c2cccs2)cc1)c1cccc(Br)c1	nt	nt	nt	-1%	nt	-2%
Cc1nc2nc(Cc3ccccc3)[nH]n2c(=O)c1Cl	0%	-1%	-2%	2%[2.3 µM]	12%	-5%
COc1ccc(NC(=O)c2cc(F)c(F)cc2Cl)cc1Cl	?	?	?	13µM*	?	nt
Cc1ccc2c(c1)/C(=N/OC(=O)c1ccc(F)cc1)CCS2	-3%	2%	15%	6µM*	-2%	6%
CCCC[n+]1ccn(-c2nc3ccccc3nc2[N-]S(=O)(=O)c2ccccc2)c1	1%	-8%	12%	2%	0%	-8%
COc1cccc(/C=N/NC(=O)C[n+]2ccccc2)c1OC	-3%	-3%	20%	-1%	0%	-6%
N#Cc1nc(-c2ccc(OCc3ccccc3)cc2)oc1NCc1cccnc1	-16%	1%	?	?	0%	-27%
CC(=O)Nc1cc2nn(-c3ccccc3)nc2cc1Cl	1.3µM*	0.5µM*	?	1.5µM*	0.56µM*	11µM*
CCn1c(Oc2ccccc2C)nc2c1c(=O)n(C)c(=O)n2C	-12%	3%	?	3%	-2%	nt
CCn1c(=O)n(CC)c2cc(N3CCCC3)c(NC(=O)c3ccccc3OC)cc21	-8%	0%	?	-2%	-1%	nt
CCOc1ccc(NC(=O)c2cc3ccccc3cc2O)cc1	?	2.8µM*	?	0.76µM*	?	nt
O=C(O)c1ccc(C(=O)O)c(C(=O)Nc2ccc3c(c2)Cc2ccccc2-3)c1	nt	nt	nt	nt	nt	11%[9.22 µM]
COc1ccc(-c2cc3nc(-c4ccccc4)cc(C(F)(F)F)n3n2)cc1	nt	nt	nt	-1%	nt	1%
COc1ccccc1N1CCN(C(=S)Nc2ccc3nc(N4CCOCC4)cc(C)c3c2)CC1	-12%	-6%	18µM*	-15%	5%	-5%
CCn1cc(C(=O)N(C)c2cc(C)ccc2OC)c2cc(OC)c(OC)cc2c1=O	-1%	-1%	?	-1%	-2%	nt
